High-throughput results (PubChem)
mTORC1 inh – Acumen qHTS Assay for Inhibitors of the mTORC1 Signaling Pathway in MEF (Tsc2-/-, p53-/-) Cells: Sytravon; Tsc2-/- p53-/- MEF, phospho-rpS6 immunofluorescence/PI, 24 h; Potency, µM (titrated, usually from 38.3 µM), inactives show at the highest dose activity change, negative = inhibition, usual class: inhibitors; hit rate 0.78% among 44,000;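 also: plate controls were DMSO for no effect and rapamycin for full effect; nearly all actives have a fitted effect of over 50% in size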
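Cell-based qHTS: Tsc2-/- p53-/- MEF, 24 h cpd, 37 °C; fix/perm, anti-phospho-S6 Alexa-488 + PI; Acumen 488 nm scan; pS6/PI ratio, % positive cells; rapamycin 7.5 nM = inhibition ref; PI count = viability.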
p53null 32C tox – qHTS Screen for Compounds that Selectively Target Cancer Cells with p53 Mutations: Cytotoxicity of p53 Null Cells at the Permissive Temperature; AID 903, 2007; H1299-neo p53 null cells, ATP luminescence, 24 h, 32C; Potency, µM (titrated, usually from 46.1 µM), for the others: top-dose activity change, negative = cytotoxicity, actives largely listed as cytotoxic; hit rate 0.62% among 55,000;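 also: 0% = DMSO only and -100% = full killing by 100 µM tamoxifen; nearly all actives have a fitted effect of over 55% in size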
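Overnight 37C seeding (600 cells/well) of H1299-neo preceded a 24 hr, 32C exposure to compounds up to 46 uM. ATP levels, read by luminescence after 20 min at RT, indicated surviving cells.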
S16 F2sN tox – Cell viability qHTS assay in S16 Pmp22-F2sN cells; S16 Pmp22-F2sN Schwann cells viability, CellTiter-Glo, 24 h; Potency, µM (doses to about 57.5 µM), for the others: at the top dose activity change, negative = cytotoxicity, usual class: cytotoxic; hit rate 0.48% among 43,000; also: nearly all actives have a fitted effect of over 65% in size
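Rat S16 Schwann reporter line, 24 h treatment with library compounds delivered at 23 nL per well. Cell viability by CellTiter-Glo luminescence.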
p53null 39C kill – qHTS Screen for Compounds that Selectively Target Cancer Cells with p53 Mutations: Cytotoxicity of p53 Null Cells at the Nonpermissive Temperature | hit rate 0.97% among 55,000 | H1299 p53-null (neo) cells, 39C, ATPlite viability, 24 h | Potency, µM (top dose mostly 46.1 µM), without a hit: at the highest dose activity, negative = cell killing, usual class: cytotoxic | AID 904, 2007;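 also: 0% = DMSO only and -100% = full killing by 100 µM tamoxifen; nearly all actives have a fitted effect of over 50% in size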
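ATP-luminescence viability readout (ATPlite, 20 min RT) after 24 hr compound treatment at 39C of H1299-neo or H1299-p53A138V cells; titration up to 46 uM; normalized to DMSO and 100 uM tamoxifen; Hill-fit AC50.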
PMP22 txn – Cell-based coincidence reporter assay to measure PMP22 gene transcription in S16 Pmp22-F2sN cells - Primary screen; S16 Pmp22-F2sN Schwann cells (luciferase reporters placed in the Pmp22 gene), FLuc/NLuc coincidence luminescence, 24 h; Potency, µM (titrated, usually from 57.5 µM), for inactives: at the top dose activity change, negative = inhibition, usual class: inhibitors; hit rate 2% among 43,000; AID 1508649, 2021; active = clear falling dose curves in both reporters; inconclusive = both reporters move, but less clearly or upward; inactive = either reporter flat; the % is the NLuc reporter signal
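S16(c9) Schwann cells with FLuc/NLuc coincidence reporter in the Pmp22 3' UTR; compounds pin-transferred, 24 h at 37C. Dual-luciferase read: FLuc first, then NLuc after Stop&Glo, each 10 min at room temperature.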
Numbers without * were called inactive; ? = inconclusive; . = not tested or not shown. Hits are enriched below; roughly 3.2% of the tested compounds scored in any of these assays. Unless noted, calls follow the shape of the dose curve; as a rule, active = well fitted curve in the direction sought with a large enough effect; inconclusive = small, poorly fitted or top-dose-only effect, or another doubt; inactive = no such curve, though single readings can be large; an effect the other way counts as inactive or inconclusive. Unless noted, % is scaled to controls: 0 for no effect and ±100 for the full control effect; potency is read from the fitted curve at half-maximal effect.

SMILES	mTORC1 inh	p53null 32C tox	S16 F2sN tox	p53null 39C kill	PMP22 txn
COc1ccc(CCC(=O)NC2CC(=O)N(c3ccc(C)c(C)c3)C2)cc1 (stereo not given)	3.0%	4.1%	10.1%	5.0%	21.0%
CCCCNC(=O)CSc1nc2n[nH]c(C)c2c(=N)n1-c1cccc(C)c1	1.0%	23.0%	-10.1%	0.1%	-22.6%
CCN(CC)CCNC(=O)c1c(C)oc2ncn(C)c(=O)c12	-4.4%	-0.9%	4.0%	-7.0%	15.9%
CCCNC(=O)c1ccc2c(c1)nc1n2CCCCC1	-9.5%	12.6µM*	-3.4%	10µM*	-6.6%
CCc1nnc(NC(=O)c2nc(S(=O)(=O)Cc3cccc(C)c3)ncc2Cl)s1	11.7µM*	53.5%	?	?	9.46µM*
COC(=O)c1ccc(NS(=O)(=O)c2ccc3[nH]c4c(c3c2)CCCC4)cc1	0.7%	14.5%	-23.0%	-16.7%	?
COc1ccc(Nc2cc(C)nc(-n3nc(C)cc3C)n2)cc1Cl	?	-7.2%	?	?	5.53µM*
Cc1cccc(NC(=O)Cn2c(=O)n(CCc3ccccc3)c(=O)c3ccccc32)c1	-18.6%	1.7%	17.3%	-32.6%	?
COc1ccc(OC)c(NC(=O)CSc2c3c(nc4cc(Cl)ccc24)CCCC3)c1	3.2%	-5.4%	?	57.5%	?
Cc1c(C(=O)N(C)C)sc2c1c(=O)n(-c1ccc(F)cc1)c(=O)n2Cc1cc(=O)n2ccccc2n1	-9.0%	-2.7%	-0.4%	-6.4%	10.8%
Cc1cccc(C(=O)Nc2c(C(=O)NCc3ccc(Cl)cc3)sc3nc(C)cc(C)c23)c1	13.1µM*	-19.7%	?	?	?
O=C(Nc1ccccc1C(F)(F)F)c1noc2c1CCCCC2	3.6%	10µM*	.	5.01µM*	.
Cc1ccccc1CN1C(=O)C(O)(CC(=O)c2ccccc2)c2cc(Cl)ccc21 (stereo not given)	11.7µM*	38.0%	?	16.5%	?
COc1ccc(NC(=O)N(Cc2nnc3n2CCCCC3)c2ccc(OC)c(Cl)c2)cc1	3.5%	-2.0%	12.0%	-9.9%	7.5%
COC(=O)c1c(-c2ccc(Cl)cc2)noc1N1CCN(c2ccc(C(C)=O)cc2)CC1	-15.1%	1.9%	?	-11.8%	2.67µM*
O=c1cc(-c2ccccc2)nc2cc(-c3ccc(F)cc3)[nH]n12	-24.6%	?	25.1µM*	?	-9.1%
O=C(CSc1nc2c(oc3ccccc32)c(=O)[nH]1)Nc1cccc(Cl)c1	2.6%	10µM*	-8.2%	10µM*	?
CCC1CCCCN1CCCNC(=O)c1cc2c(Cl)nc3ccc(C)cc3c2s1 (stereo not given)	-12.1%	-2.9%	?	20µM*	?
CN(Cc1ccccc1)C(=O)CSc1c2c(nc3ccc(Cl)cc13)CCCC2	13.1µM*	?	?	12.6µM*	?
COc1cc(CN2CCc3nc(N4CCN(c5ccccn5)CC4)ncc3C2)cc(OC)c1OC	0.0%	6.6%	11.2µM*	-9.5%	8.91µM*
COc1ccc(-c2noc(-c3ccc(NCc4cccnc4)c([N+](=O)[O-])c3)n2)cc1OC	-0.6%	1.8%	-10.6%	-14.4%	0.5%
COc1ccccc1NC(=O)C1CCC(CNS(=O)(=O)c2ccc3c(c2)CC(C)N3C(C)=O)CC1 (stereo not given)	?	10.5%	?	-6.7%	18.9µM*
COc1ccccc1N1CCN(c2ncc3c(n2)CCN(Cc2ccccc2F)C3)CC1	6.9%	-2.0%	-3.2%	0.6%	0.3%
Cc1ccc(C)c(N2CCN(CCCNC(=O)c3cnn(-c4cccc(Cl)c4)c3C3CCN(C(=O)OC(C)(C)C)CC3)CC2)c1	?	-22.4%	?	?	?
COc1cc(-c2noc(-c3ccc(NCc4cccnc4)c([N+](=O)[O-])c3)n2)cc(OC)c1OC	0.2%	-9.7%	-7.5%	-7.8%	7.08µM*
SMILES	mTORC1 inh	p53null 32C tox	S16 F2sN tox	p53null 39C kill	PMP22 txn
COc1ccc(CN2CCc3nc(N4CCN(c5ccc(F)cc5)CC4)ncc3C2)c(OC)c1OC	-1.6%	1.7%	15.8µM*	18.8%	13.4µM*
Cc1cccc(NS(=O)(=O)c2ccc3nc(-c4ccccc4)[nH]c3c2)c1C	1.2%	?	-13.0%	11.2µM*	?
Cc1ccc(Cl)cc1NC(=O)C1CCN(c2nnc(C)c3c(C)n(-c4ccccc4)nc23)CC1	0.4%	?	1.5%	12.6µM*	?
CC(C)CS(=O)(=O)c1oc(-c2ccc(F)cc2)nc1S(=O)(=O)c1ccccc1	0.736µM*	?	4.47µM*	3.16µM*	?
COCCCNC(=O)c1[nH]c2cc(OC)ccc2c1Sc1ccc(C)cc1	-1.2%	-13.0%	15.0%	15.8µM*	.
Cc1cc(=O)[nH]c2nnc(SCC(=O)Nc3cc(C(F)(F)F)ccc3Cl)n12	0.0%	-14.8%	-11.7%	?	?
CCc1ccc(NC(=O)C2CCN(c3nn4cc(-c5ccc(OC)cc5)nc4s3)CC2)cc1	-4.7%	-0.1%	-6.9%	-7.0%	-30.0%
O=C1C2=C(Nc3ccccc3SC2c2ccc(Cl)c(Cl)c2)c2ccccc21 (stereo not given)	-7.9%	37.0%	?	41.7%	?
O=C(CCS(=O)(=O)c1ccc(Br)cc1)Nc1ccc(Cl)c(C(F)(F)F)c1	1.4%	8.8%	?	?	?
CCC1=Nc2cc(C(=O)NCCc3ccc(OC)c(OC)c3)ccc2Sc2ccccc21	0.6%	10.1%	-0.5%	35.4%	?
Cc1ccc(/C=C/c2nc3ccccc3n2S(=O)(=O)c2ccc(Br)cc2)cc1	0.5%	6.31µM*	?	22.6%	?
CC1C(=O)Nc2ccc(S(=O)(=O)NCc3ccc(N(C)C)cc3)cc2NC1=O (stereo not given)	-10.5%	-1.4%	-7.7%	5.2%	-28.7%
Cc1ccc(NC(=O)C(Cc2c[nH]c3ccccc23)NC(=O)OC(C)(C)C)c(C)c1 (stereo not given)	?	4.5%	-16.7%	15.7%	23.2%
CCOC(=O)CSc1nc2ccc(NC(=O)c3ccc(C)cc3)cc2s1	-3.7%	10µM*	3.8%	?	3.0%
O=C(c1cccnc1)N1CCN(C(=O)c2ccco2)CC1	.	3.4%	.	-1.0%	.
Cc1ccc2c(=O)c(C(=O)c3cccc(Cl)c3)cn(CC(=O)NC3CCCCC3)c2n1	4.6%	-0.3%	-0.3%	13.7%	-16.7%
COc1ccc(CNC(=O)c2nc(SC(C)C)ncc2Cl)cc1	-7.2%	1.9%	-3.9%	-5.8%	-54.8%
